Screening results from PubChem BioAssay.
BCR signal inh: qHTS Assay to Find Inhibitors of Chronic Active B-Cell Receptor Signaling | AID 493014, 2011 | ABC-DLBCL IkBa-CBG/CBR reporter, luminescence ratio, 4 h | actives 0.05% (n = 340,000) | Potency, µM (doses to about 46.1 µM), usual class: inhibitors; active = well fitted inhibition curve with a large enough effect in the signal ratio, with a control signal flat, not every such curve was filed as active; inconclusive = small, poorly fitted or top-dose-only effect, or effect the other way, or a change in a side signal; the % refers to the signal ratio
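Doxycycline induced both beetle luciferases in TMD8 lymphoma cells; IKK-driven degradation limits the IkappaBalpha-fused green signal, while red luminescence normalises for cell number and nonspecific effects. Compounds tested up to 46 uM, 4 hrs.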
MCF10A rerep: A quantitative high throughput screen for small molecules that induce DNA re-replication in MCF 10a normal breast cells; actives 2.9% (n = 350,000); MCF 10A DNA re-replication, Hoechst nuclear intensity, 48 h; AID 624296, 2012; Potency, µM (highest dose often 46.1 µM), most hits filed as activators; note: nearly all actives have a fitted effect of over 50% in size
RORg inh: qHTS for inhibitors of ROR gamma transcriptional activity; Nuclear receptor ROR-gamma (Mus musculus), P51450; Drosophila S2 Gal4-RORgamma UAS-luciferase reporter, 20 h; Potency, µM (top dose mostly 53.6 µM), hits mostly inhibitors; actives 5.4% (n = 310,000); note: nearly all actives have a fitted effect of over 60% in size
Target sequence (P51450 whole entry, looked up, the tested form may be a part): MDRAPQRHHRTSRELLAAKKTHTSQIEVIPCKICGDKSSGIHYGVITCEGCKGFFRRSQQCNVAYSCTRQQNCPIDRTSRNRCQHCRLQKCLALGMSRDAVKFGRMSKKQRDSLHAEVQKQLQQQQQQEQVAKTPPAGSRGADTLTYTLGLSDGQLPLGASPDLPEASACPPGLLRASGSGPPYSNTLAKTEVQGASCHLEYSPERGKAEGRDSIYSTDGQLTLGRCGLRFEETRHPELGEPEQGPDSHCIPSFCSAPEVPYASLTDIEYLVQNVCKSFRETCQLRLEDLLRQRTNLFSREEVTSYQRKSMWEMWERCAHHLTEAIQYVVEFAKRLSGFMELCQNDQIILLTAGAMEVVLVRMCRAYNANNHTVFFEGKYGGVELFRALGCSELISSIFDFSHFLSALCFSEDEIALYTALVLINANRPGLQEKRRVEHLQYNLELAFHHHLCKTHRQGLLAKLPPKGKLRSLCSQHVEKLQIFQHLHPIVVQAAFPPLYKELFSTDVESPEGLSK
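Compounds are pin-transferred onto Drosophila Schneider cells expressing a copper-inducible Gal4–ROR gamma transactivation domain fusion. After 1 hr, copper sulfate is added to 700 uM final; luciferase is read 20 hr later.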
Gal4-VP16 FLuc: VP16 counterscreen qHTS for inhibitors of ROR gamma transcriptional activity. Potency, µM (series often up to 53.6 µM), hits mostly inhibitors. actives 3.5% (n = 310,000). Drosophila S2 Gal4-VP16 UAS-luciferase, luminescence, 20 h;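 note: Gal4-VP16 expression switched on by copper sulfate through the metallothionein promoter; nearly all actives have a fitted effect of over 50% in size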
SW480 rerep: A quantitative high throughput screen for small molecules that induce DNA re-replication in SW480 colon adenocarcinoma cells; SW480 DNA re-replication, Hoechst DNA content imaging, 48 h; Potency, µM (highest dose often 46.1 µM), most hits filed as activators; actives 1.8% (n = 340,000); AID 624297, 2012; note: nearly all actives have a fitted effect of over 55% in size
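Quantitative HTS format with DMSO vehicle controls; 48 hr drug incubation at 37 C, then 40 min Hoechst staining and scanning imager measurement at 405 nm excitation.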
Giardia kill: Small Molecules that selectively kill Giardia lamblia: qHTS | Giardia lamblia trophozoite viability | activity change, % at 7.66 µM, hits read low | actives 0.15% (n = 340,000); in the data active = activity change below about -80%; inconclusive = between about -30% and that limit;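 note: parasites exposed to compound for two days anaerobically before the ATP read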
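Giardia trophozoites, 100 cells per well, were exposed to compounds for 48 hrs at 37 deg C under anaerobic conditions; viability was then read as ATP content by bioluminescence after 15-30 min at room temperature.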
Each line names hits and unclear results; the compound was inactive in the other large screens. Sampled rows, rich in hits. Any-hit rate of the full collection: about 8.3%. Unless noted, calls come from the whole dose curve; as a rule, active = well fitted curve in the direction sought with a large enough effect; inconclusive = small, poorly fitted or top-dose-only effect, or another doubt; inactive = no such curve, though single readings can be large; an effect the other way counts as inactive or inconclusive.

COc1ccc(Cl)cc1NC(=O)CN(C)C(=O)Cc1ccc2c(c1)CCC2	BCR signal inh inconclusive
CC(C)Cn1c(-c2csc3ccccc23)n[nH]c1=S	RORg inh 1.1µM, Gal4-VP16 FLuc 6.3µM
O=C(CSc1cccc[n+]1[O-])c1cc2ccccc2o1	BCR signal inh inconclusive, RORg inh inconclusive, Gal4-VP16 FLuc inconclusive, SW480 rerep 13µM
CCN(Cc1ccccc1)c1ccc(/C=C(\C#N)c2ccccn2)cc1	BCR signal inh inconclusive, MCF10A rerep 20.6µM, RORg inh inconclusive, Gal4-VP16 FLuc inconclusive
COc1ccccc1NC(=S)N1CCC(c2nc3cc(C)c(C)cc3[nH]2)CC1	none
Nc1nc(SCC(=O)Nc2ccc(Oc3ccccc3)cc2)n[nH]1	BCR signal inh inconclusive, RORg inh inconclusive, Gal4-VP16 FLuc 17.8µM
CC1(C)COC(/C=C/c2ccc([N+](=O)[O-])cc2)=N1	BCR signal inh inconclusive, MCF10A rerep 16.4µM, Gal4-VP16 FLuc inconclusive, SW480 rerep 16.4µM
COc1ccccc1N1CCN(CC(=O)Nc2cc(C)nn2-c2nc(C)cc(C)n2)CC1	SW480 rerep 9.2µM (no result: BCR signal inh, RORg inh, Gal4-VP16 FLuc)
CCOC(=O)c1cc(-c2ccccc2)sc1NC(=S)Nc1cccc(C)n1	MCF10A rerep inconclusive
COc1ccc(-c2ccc3c(c2)C2CC3CCN2C(=O)C(C)(C)C)cc1 (centres undefined)	SW480 rerep inconclusive (no result: BCR signal inh, RORg inh, Gal4-VP16 FLuc)
COc1ccc(NC(=O)CN(C)C(=O)c2cn(-c3ccccc3)nc2-c2ccc(Cl)cc2)cc1	SW480 rerep 23µM (no result: RORg inh, Gal4-VP16 FLuc)
Cc1ccc(NC(=O)C2CCCN(S(=O)(=O)c3cccc4cccnc34)C2)c(Br)c1 (centres undefined)	none (no result: MCF10A rerep, RORg inh, Gal4-VP16 FLuc, SW480 rerep, Giardia kill)
CC(=O)c1ccc(NC(=S)N2CCN(c3cccc(Cl)c3)CC2)cc1	Gal4-VP16 FLuc inconclusive
CC1(C)Oc2ccc3ccc(=O)oc3c2/C(=C/NNC(N)=O)C1=O	BCR signal inh inconclusive, RORg inh inconclusive
O=C(CCc1ccccn1)N1CCCC(N2CCN(c3ccc(F)cc3)CC2)C1 (centres undefined)	none (no result: RORg inh, Gal4-VP16 FLuc)
Cc1ccc(NC2=C/C(=N\S(=O)(=O)c3cccs3)c3ccccc3C2=O)c(C)c1	BCR signal inh inconclusive, MCF10A rerep 6.51µM, RORg inh inconclusive, Gal4-VP16 FLuc inconclusive, SW480 rerep 6.51µM
C/C(=N\NC(=O)c1cc(-c2cccc(OC(C)C)c2)nc2ccccc12)c1cccnc1	Gal4-VP16 FLuc inconclusive
CC(C)(C)C(=O)NC(=S)Nc1ccc(Cl)c(C(=O)O)c1	RORg inh inconclusive
O=C(CCCN1C(=O)/C(=C/c2cccs2)SC1=S)NNC(=O)c1ccccc1O	BCR signal inh inconclusive, Gal4-VP16 FLuc inconclusive, SW480 rerep inconclusive
CCNc1nc(NC(C)CC)nc(ON=C(C)C)n1 (centres undefined)	RORg inh 14µM
CCCCCCCCCCCCCCCC[n+]1ccc(/C=N/O)cc1	MCF10A rerep 2.6µM, RORg inh inconclusive, Gal4-VP16 FLuc 7.1µM, SW480 rerep 21µM
Cn1ncc(Br)c1C(=O)N/N=C/c1cccc(OC2CSC2)c1	none
CC1(C)CCC(=O)c2ccccc21	none (no result: BCR signal inh, RORg inh, Gal4-VP16 FLuc)
c1ccc(Nc2nc(NCC3CCCO3)c3ccccc3n2)cc1 (centres undefined)	BCR signal inh inconclusive, MCF10A rerep inconclusive, Gal4-VP16 FLuc inconclusive, SW480 rerep inconclusive
S=C(Nc1ccc(Cl)cc1)c1nc2ccccc2[nH]1	BCR signal inh inconclusive, MCF10A rerep inconclusive, RORg inh 11.2µM, Gal4-VP16 FLuc 20µM (no result: SW480 rerep)
CCN(CC)CCNC(=O)c1cc2c(-c3ccc(Cl)cc3)nn(C)c2s1	BCR signal inh inconclusive, RORg inh inconclusive, SW480 rerep inconclusive
CC(C)OC(=O)CC1C(=O)NCCN1C(=S)NC(=O)c1ccccc1 (centres undefined)	SW480 rerep inconclusive
O/N=C(\c1ccc(Cl)cc1Cl)c1ncc(C(F)(F)F)cc1Cl	BCR signal inh inconclusive, MCF10A rerep inconclusive, RORg inh 11µM, Gal4-VP16 FLuc 25µM
FC(F)Oc1cccc(NC(=S)N2CCN(c3ccccn3)CC2)c1	RORg inh 7.1µM
NC(=S)N/N=C/c1ccccc1OCCSc1ccc(Cl)cc1	MCF10A rerep 21µM, RORg inh inconclusive, Gal4-VP16 FLuc 28µM, SW480 rerep inconclusive
CCOc1ccc(S(=O)(=O)N2CCC(C(=O)NCC3CCCO3)CC2)cc1 (centres undefined)	none
O=C(Nc1ccc(F)cc1F)c1ccc(CN2CC(=O)N3CCCCC3C2=O)cc1 (centres undefined)	none (no result: MCF10A rerep, RORg inh, Gal4-VP16 FLuc, SW480 rerep, Giardia kill)
CSc1ccc(S(=O)(=O)NC2CCCCCC2)cc1	MCF10A rerep 9.2µM, Gal4-VP16 FLuc inconclusive
CCN(c1ccccc1)S(=O)(=O)c1ccc(Cl)c(NC(=O)COC(=O)c2ccc(O)cc2)c1	RORg inh inconclusive, Gal4-VP16 FLuc inconclusive
